This passage reports z-score results from PubChem BioAssay AID488969 (Vanderbilt High Throughput Screening Facility, 2010).

The structures appear in SMILES notation. Over roughly 110,000 compounds, “z-score” has its median near -0.1; the highest 2% begin near 2. The list comes from a sample in which the highest values are over-represented; it also holds similar structures and randomly drawn compounds. Active and inactive are the calls of the source.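 How the source made its calls: active means z-score in the third read window above 3 or below -3; inactive means the rest.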

Metabotropic glutamate receptor 8 (Rattus norvegicus), sequence (P70579 whole entry, looked up): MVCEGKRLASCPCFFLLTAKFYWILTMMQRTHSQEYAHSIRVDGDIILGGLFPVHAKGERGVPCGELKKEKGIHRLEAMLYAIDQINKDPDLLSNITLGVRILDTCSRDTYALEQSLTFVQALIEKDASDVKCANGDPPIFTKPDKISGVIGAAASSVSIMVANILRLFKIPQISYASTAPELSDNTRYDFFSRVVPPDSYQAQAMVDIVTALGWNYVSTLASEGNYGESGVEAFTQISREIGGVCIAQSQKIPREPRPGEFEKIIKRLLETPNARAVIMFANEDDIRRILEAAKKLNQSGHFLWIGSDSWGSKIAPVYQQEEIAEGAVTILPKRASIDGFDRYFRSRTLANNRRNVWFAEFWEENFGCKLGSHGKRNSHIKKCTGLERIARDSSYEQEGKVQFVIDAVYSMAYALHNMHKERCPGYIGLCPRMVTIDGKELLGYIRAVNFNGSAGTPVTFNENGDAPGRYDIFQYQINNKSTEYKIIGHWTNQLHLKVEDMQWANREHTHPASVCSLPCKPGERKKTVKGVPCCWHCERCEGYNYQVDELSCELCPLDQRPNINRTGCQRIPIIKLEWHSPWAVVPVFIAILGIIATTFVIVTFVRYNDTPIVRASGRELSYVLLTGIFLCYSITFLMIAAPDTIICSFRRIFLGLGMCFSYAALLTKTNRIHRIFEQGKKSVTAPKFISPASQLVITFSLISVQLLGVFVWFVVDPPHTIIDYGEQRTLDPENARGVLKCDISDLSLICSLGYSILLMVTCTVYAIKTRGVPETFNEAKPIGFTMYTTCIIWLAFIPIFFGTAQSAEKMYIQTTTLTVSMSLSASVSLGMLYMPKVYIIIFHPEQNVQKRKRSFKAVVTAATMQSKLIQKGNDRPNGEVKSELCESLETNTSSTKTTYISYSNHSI

This test addresses Metabotropic glutamate receptor 8 (Rattus norvegicus) (UniProt P70579). As to the kind of experiment: mGluR8 Gi/Go-coupled signaling modulation – cell-based, rat, thallium flux, HTS, primary screen (AID 488969). The settings on record: HEK293 rat mGluR8, GIRK (G protein-gated inwardly rectifying potassium channel) thallium flux, FluoZin2; at 10 µM; stronger effect = higher value; submaximal glutamate (EC20) added with thallium.
The compound `Cc1c(C(=O)NCc2ccccc2)oc2ccc(S(=O)(=O)N3CCC4(CC3)OCCO4)cc12` had a z-score of -0.293.

On to `CCOC(=O)C1=C(CC)Nc2ccccc2N=C1NC(=O)Nc1ccc(Cl)c(Cl)c1`, for which the z-score is 5.4 (active).

Turning to `CC1(C)CC(=O)C2=C(C1)OC(N)=C(C#N)C21C(=O)N(CN2CCOCC2)c2ccccc21` (stereo unspecified), the z-score stood at -0.00502.

As to `COc1ccc(C)c(S(=O)(=O)Nc2ccc(OCC(=O)O)cc2)c1`, the z-score worked out at 0.2.

As to `CN1CCN(S(=O)(=O)c2cccc(C(=O)Nc3nc(-c4ccccc4)cs3)c2)CC1`, the z-score was -0.528.

As to `N#Cc1nc(COc2ccccc2)oc1N1CCN(c2cccc(Cl)c2)CC1`, the z-score was 3.31 (active).

Take `Cc1ccc(C(=O)NC(=S)/C=C2\N(C)c3ccccc3C2(C)C)cc1`: the z-score worked out at 2.66.

As to `CCn1c(SCC(=O)NC(C)(C)C)nnc1-c1ccoc1C`, the z-score was 0.155.

For the compound `COc1ccc(/C=N/Nc2snc(SC)c2C#N)cc1OC`, the z-score was 0.407.

For the compound `CCc1nnc(NC(=O)C2CC(=O)N(c3ccc4c(c3)OCCO4)C2)s1` (stereo unspecified), the z-score was -0.124.

The compound `O=C(CN(C(=O)c1cccc([N+](=O)[O-])c1)C1CCCCC1)Nc1ccc(Cl)c([N+](=O)[O-])c1` showed a z-score of -0.137.

On to `CCOCCn1c(CN(Cc2ccccc2)Cc2ccccc2)nc2c1c(=O)n(C)c(=O)n2C`, for which the z-score worked out at 0.389.

The compound `Cc1cc(NC(=O)c2ccoc2C)no1` yielded a z-score of -0.105.

With `O=C(NCc1cc(C(F)(F)F)cc(C(F)(F)F)c1)C1CC(c2c(Cl)cccc2Cl)=NO1` (stereo unspecified), the z-score was -0.111.

For `c1ccc(C2CCC(N3CCC(N4CCCCC4)CC3)CC2)cc1` (stereo unspecified), the z-score was -0.423.

In the case of `O=C(c1ccc(-c2ccccc2)cc1)N1CCN(c2ncccn2)CC1`, the z-score was 3.97 (active).

In turn, `O=c1c2c(n3nnnc3n1Cc1ccccc1)-c1ccccc1CC21CCCC1` registered a z-score of 0.0259.

Regarding `COc1ccc(/C=C2\SC(=O)N=C2N)cc1OC`, the z-score came out at 0.0136.

Take `COc1cccc(-c2nc(Oc3cc(C)cc(C)c3)c3ccccc3n2)c1O`: the z-score was 0.123.

Take `CCOC(=O)N1CCC(NC(=O)c2cc3c(=O)n(C)c4ccccc4c3n2C)CC1`: the z-score is -0.597.

On to `COc1ccc(/C=C2\C(=O)NC(=S)N2C(=O)c2ccc(F)cc2)cc1`, for which the z-score is 3.14 (active).

`COC(=O)COc1ccc(S(=O)(=O)N2CCc3ccccc3C2)cc1`: the z-score was -0.687.

Consider `N#Cc1cccc(Oc2ccc(-c3cnc4ccccc4n3)cc2)c1C#N`, for which the z-score worked out at 0.258.

For the compound `O=C(C(=O)N1CCCc2ccccc21)N1CCCc2ccccc21`, the z-score is 0.0396.

The compound `Cc1ccc(-n2c(=S)[nH]c3sc4c(c3c2=O)CCc2ccccc2-4)cc1` returned a z-score of 2.33.

`O=C(c1cc(Cl)ccc1[N+](=O)[O-])n1cnc2ccccc21` showed a z-score of -0.721.

Regarding `CC(C)(C)C1CCC2(CC1)NC(=S)N(c1ccccc1)N2` (stereo unspecified), the z-score turned out to be 0.0264.

In turn, `Cn1nc(C(=O)NCc2ccccn2)c2ccccc2c1=O` displayed a z-score of -0.406.

Regarding `COc1ccccc1/C=C/C(=O)NC(=S)Nc1ccc(S(=O)(=O)N(C)c2ccccc2)cc1`, the z-score was 0.119.

In the case of `CC12CCC(C(=O)N(CSC(=S)N/N=C\c3ccccc3)C1=O)C2(C)C` (stereo unspecified), the z-score is 16.4 (active).

In turn, `CC(C)c1onc(C(=O)N2CCCCC2C)c1[N+](=O)[O-]` (stereo unspecified) had a z-score of -0.0403.

`COc1ccc(CN(C)CC(=O)Nc2cc(OC)c([N+](=O)[O-])cc2C)c(OC)c1`: the z-score is -0.503.

In the case of `CC(=O)N1CCN=C1SCc1ccc(F)cc1`, the z-score worked out at 0.0688.

On to `NCCCCCc1nnc(SCc2ccccc2Cl)o1`, for which the z-score was 1.74.

`Cc1cc(C)c(C)c(S(=O)(=O)NNC(=O)c2cccc(S(=O)(=O)N3CCOCC3)c2)c1C` yielded a z-score of -0.174.

`COc1ccccc1-c1noc(CCC(=O)Nc2cccc(C)c2)n1` gave a z-score of -0.323.

With `COc1ccc(CCNC(=S)NC(=O)c2ccccc2)cc1OC`, the z-score was 0.202.

Turning to `COc1ccc(NC(=O)C23CCC(C)(C(=O)O2)C3(C)C)cc1` (stereo unspecified), the z-score was 0.0605.

As to `CCn1c(CNC(=O)c2cccc(C)c2)nnc1SCC(=O)NC1CCCCC1C` (stereo unspecified), the z-score was determined as 0.161.

`O=c1c2ccccc2nc(N/N=C/c2ccc(O)cc2)n1O` yielded a z-score of -0.0395.

Consider `Cc1c(NC(=O)C(C)c2ccc(CC(C)C)cc2)c(=O)n(-c2ccccc2)n1C` (stereo unspecified), for which the z-score is -0.175.

As for `CCOC(=O)N1CCN(c2cc(=O)n(C3CCCCC3)c(=O)[nH]2)CC1`, the z-score turned out to be 0.0254.

As for `COc1ccc(C(=O)N/C(=C\c2cccc3ccccc23)C(=O)NCCc2c[nH]c3ccccc23)cc1OC`, the z-score was -1.59.

With `COc1ccc(CO/N=C/c2c(C)[nH]c(=O)[nH]c2=O)cc1`, the z-score was 3.36 (active).

`CCOc1ccc(N2CC(C(=O)Nc3ccccc3OC)CC2=O)cc1` (stereo unspecified) gave a z-score of 1.1.

Turning to `O=C(N1CCOCC1)N1CCN(C(=O)N(c2ccccc2)c2ccccc2)CC1`, the z-score turned out to be -0.217.

On to `CCN(CC(=O)c1c(N)n(C)c(=O)n(C)c1=O)c1cccc2ccccc12`, for which the z-score was determined as 2.55.

For `COC(=O)Cc1ccc(NC(=O)c2cccs2)cc1`, the z-score is 0.153.

On to `Cc1nn(-c2cccc(Cl)c2)c2c1C(c1cccnc1)C(C#N)=C(N)O2` (stereo unspecified), for which the z-score turned out to be 0.0248.

For the compound `CC1CCCCN1S(=O)(=O)c1ccc(NC(=O)c2cccs2)cc1` (stereo unspecified), the z-score is -0.377.

`O=[N+]([O-])c1ccc(NC(=S)N2CCN(c3ccc(F)cc3)CC2)cc1` yielded a z-score of -0.0841.

Compound `COC(=O)c1ccc(Cl)c(NC(=O)CN(c2ccc(OC)cc2)S(=O)(=O)c2ccccc2)c1` returned a z-score of -0.285.

The compound `Cc1nnc(N2C(=O)C(O)=C(C(=O)c3ccco3)C2c2ccc(C(C)(C)C)cc2)s1` (stereo unspecified) yielded a z-score of -0.554.

In the case of `CCn1c(SCC(=O)NC(=O)NCc2ccco2)nc2sc(C)c(C)c2c1=O`, the z-score is 3.05 (active).

In turn, `COc1ccc(C)cc1C1=Nc2ccccc2C1(C)C` showed a z-score of -0.42.

With `CCCOc1ccccc1Nc1nnc(C)c(=O)[nH]1`, the z-score was found to be 0.409.
